Experimental data: ChEMBL document CHEMBL5308541, “MAIP: An Open-Source Tool to Enrich High-Throughput Screening Output and Identify Novel, Druglike Molecules with Antimalarial Activity” (ACS Med Chem Lett, 2023)
About 540 (0.36%) of roughly 150,000 compounds showed an effect of 50% or more. The list comes from a sample in which strong results are over-represented; it also holds similar structures and randomly drawn compounds.

test system: Plasmodium falciparum; assay: Primary screen in NF54 nanoGlo assay, in single point, at 2uM, 72h; a lower Z score goes with more inhibition; assay type: functional, Erythrocyte; details: timepoint 72 hour

**Q.** How did the “% Inhibition” value turn out when CN1CCN(C2(CNc3ncc(F)c(N(C)C)n3)CCCCC2)CC1 was run?
**A.** Its value is 7%.

**Q.** What about the Z score of the same compound?
**A.** The Z score was -1.15.

**Q.** How did the “% Inhibition” value turn out when Cc1noc(-c2cccc(NC(=O)c3ccccc3-c3ncc(-c4ccccc4)o3)c2)n1 was run?
**A.** The value was -8%.

**Q.** And the Z score?
**A.** The Z score was 1.16.

**Q.** Which results are given for CN1CCN(C[C@H]2CCCN(CC(C)(C)N3CCOCC3)C2)CC1?
**A.** % Inhibition: -20%; Z score: 3.47

**Q.** With Cc1cccc2c(-c3n[nH]c4ncnc(N)c34)c[nH]c12 as the compound, how does the “% Inhibition” value read?
**A.** Its value is -3%.

**Q.** And the Z score?
**A.** Its Z score is 0.47.

**Q.** How did the “% Inhibition” value turn out when CC(C)CCC1CCCC1NCCCN1CCOCC1 (stereo not drawn) was run?
**A.** Its value is 6%.

**Q.** What about the Z score of the same compound?
**A.** The Z score was -1.29.

**Q.** COc1ccc2nc3cc(Cl)ccc3c(O)c2c1 was tested. Which “% Inhibition” value did it give?
**A.** The value was 65%.

**Q.** And the Z score?
**A.** Its Z score is -9.86.

**Q.** CNc1cc(C)nc2cc(OC)ccc12 was tested. Which “% Inhibition” value did it give?
**A.** The value was -6%.

**Q.** What about the Z score of the same compound?
**A.** The Z score was 0.97.

**Q.** How did the “% Inhibition” value turn out when COc1ccc2c(O)c(Br)c(C)nc2c1 was run?
**A.** Its value is 75%.

**Q.** What about the Z score of the same compound?
**A.** The Z score was -13.24.

**Q.** For COCCN1CCC[C@@]2(CCN(c3ccnc4cc(Cl)ccc34)C2)C1, which “% Inhibition” value is on record?
**A.** Its value is 99%.

**Q.** And the Z score?
**A.** Its Z score is -17.32.

**Q.** COCCN1CC[C@H](CN(C)c2ccnc3cc(Cl)ccc23)C1 was tested. Which “% Inhibition” value did it give?
**A.** Its value is 98%.

**Q.** And the Z score?
**A.** Its Z score is -17.

**Q.** Which results are given for CN1CCC[C@@H]1CCNc1ncnc2cccc(F)c12?
**A.** % Inhibition: 9%; Z score: -1.43

**Q.** For CCN(Cc1[nH]c2ccc(Cl)cc2c1C)CC1CCN(C2CCN(C)CC2)CC1, which “% Inhibition” value is on record?
**A.** The value was 85%.

**Q.** And the Z score?
**A.** The Z score was -14.61.

**Q.** With CCN(Cc1cnn(-c2cccc(Cl)c2)c1)CC1CCN(C2CCN(C)CC2)CC1 as the compound, how does the “% Inhibition” value read?
**A.** The value was 82%.

**Q.** What about the Z score of the same compound?
**A.** Its Z score is -14.12.

**Q.** With CCN(Cc1cnc(-c2ccccc2C)nc1)CC1CCN(C2CCN(C)CC2)CC1 as the compound, how does the “% Inhibition” value read?
**A.** The value was -7%.

**Q.** What about the Z score of the same compound?
**A.** The Z score was 1.18.

**Q.** Which “% Inhibition” value does the source give for CCN(Cc1cc(F)ccc1-n1cccn1)CC1CCN(C2CCN(C)CC2)CC1 here?
**A.** The value was 16%.

**Q.** And the Z score?
**A.** The Z score was -2.76.

**Q.** Which results are given for COc1ccc2[nH]c(CN(Cc3cccnc3)CC3CCN(C4CCCC4)CC3)c(C)c2c1?
**A.** % Inhibition: 1%; Z score: -0.23

**Q.** Which results are given for CCN(Cc1cccc(OC2CCCC2)c1)CC1CCN(C2CCN(C)CC2)CC1?
**A.** % Inhibition: 20%; Z score: -3.46

**Q.** With Fc1ccc2ncnc(NC3CCN(C[C@H]4CCOC4)CC3)c2c1 as the compound, how does the “% Inhibition” value read?
**A.** The value was -10%.

**Q.** And the Z score?
**A.** Its Z score is 2.15.

**Q.** What does the source list for CN(CCCn1ccnc1)c1ccnc2cc(Br)ccc12?
**A.** % Inhibition: 99%; Z score: -17.18

**Q.** COc1cccc(-c2nc3cc(C#N)ccc3[nH]2)n1 was tested. Which “% Inhibition” value did it give?
**A.** The value was 0%.

**Q.** And the Z score?
**A.** Its Z score is 0.04.

**Q.** N#Cc1cccc(Cl)c1N1CCC(O)(CN)CC1 was tested. Which “% Inhibition” value did it give?
**A.** Its value is -3%.

**Q.** And the Z score?
**A.** The Z score was 0.43.

**Q.** Which results are given for O[C@@]1(c2c[nH]nn2)CCN(c2ccnc3cc(Cl)ccc23)C1?
**A.** % Inhibition: 44%; Z score: -6.63

**Q.** NCC1(O)CCN(c2ccnc3cc(F)c(Cl)cc23)CC1 was tested. Which “% Inhibition” value did it give?
**A.** Its value is 95%.

**Q.** What about the Z score of the same compound?
**A.** The Z score was -20.37.

**Q.** Cn1c(NCc2ccc(N3N=C(c4ccccc4)C[C@H]3c3ccccc3)cc2)nc2ccccc21 was tested. Which “% Inhibition” value did it give?
**A.** Its value is -11%.

**Q.** What about the Z score of the same compound?
**A.** The Z score was 1.96.

**Q.** How did the “% Inhibition” value turn out when C[C@H]1CCCN(CCOc2ccccc2CN2CCN(c3cccnc3)CC2)C1 was run?
**A.** Its value is -2%.

**Q.** And the Z score?
**A.** The Z score was 0.3.

**Q.** Which results are given for Cc1cnccc1N1CCCN(Cc2ccccc2OCCN2CCN(C)CC2)CC1?
**A.** % Inhibition: 96%; Z score: -19.05

**Q.** Which “% Inhibition” value does the source give for CN1CCN(CCOc2ccccc2CN2CC3CCC(C2)NC3)CC1 (stereo not drawn) here?
**A.** The value was -1%.

**Q.** What about the Z score of the same compound?
**A.** Its Z score is 0.22.

**Q.** How did the “% Inhibition” value turn out when O=C(NC[C@@H](CN1CCCC1)C1CC1)c1ccnn1CC(F)(F)F was run?
**A.** The value was -1%.

**Q.** What about the Z score of the same compound?
**A.** Its Z score is 0.12.

**Q.** Which “% Inhibition” value does the source give for C[C@@H](CS(C)(=O)=O)N(C)c1ncnc2cccc(F)c12 here?
**A.** The value was 6%.

**Q.** And the Z score?
**A.** The Z score was -1.06.

**Q.** For C[C@H]1CCCN(CCNC(=O)c2ccc(-c3ccc4c(=O)[nH]ccc4c3)cc2)C1, which “% Inhibition” value is on record?
**A.** The value was 67%.

**Q.** And the Z score?
**A.** The Z score was -11.64.

**Q.** What does the source list for CN1CCC(N2CCC(CN(CCCn3cccn3)Cc3ccncc3)CC2)CC1?
**A.** % Inhibition: -6%; Z score: 0.97

**Q.** Which results are given for Cc1ccc2[nH]c3c(c2c1)CCCC3NC1CC2CCC1O2 (stereo not drawn)?
**A.** % Inhibition: -7%; Z score: 1.25

**Q.** What does the source list for Cn1ncc(C(F)(F)F)c1CN[C@H]1CCCc2c1[nH]c1ccc(Cl)cc21?
**A.** % Inhibition: -15%; Z score: 2.6

**Q.** Clc1ccc2[nH]c3c(c2c1)CCCC3NC1CCN(C2CCOC2)CC1 (stereo not drawn) was tested. Which “% Inhibition” value did it give?
**A.** Its value is 83%.

**Q.** What about the Z score of the same compound?
**A.** The Z score was -16.55.

**Q.** For CN1CCC[C@@H](CNc2ccnc3ccncc23)[C@@H]1c1ccnn1C, which “% Inhibition” value is on record?
**A.** The value was 10%.

**Q.** And the Z score?
**A.** The Z score was -1.79.

**Q.** Which “% Inhibition” value does the source give for COCCN1CCC(Nc2nccnc2NC2CCN(CCOC)CC2)CC1 here?
**A.** Its value is 1%.

**Q.** What about the Z score of the same compound?
**A.** The Z score was -0.15.

**Q.** With COCCN1CCC(Nc2ncnc3c(C)cccc23)CC1 as the compound, how does the “% Inhibition” value read?
**A.** The value was 4%.

**Q.** What about the Z score of the same compound?
**A.** Its Z score is -0.91.

**Q.** How did the “% Inhibition” value turn out when COCCCN1CCC(Nc2ncnc3cc(C)c(C)cc23)CC1 was run?
**A.** The value was 96%.

**Q.** And the Z score?
**A.** Its Z score is -16.62.

**Q.** With COc1ccc(Nc2ncc(CN(C)CCn3ccnc3)s2)cc1 as the compound, how does the “% Inhibition” value read?
**A.** The value was 1%.

**Q.** And the Z score?
**A.** Its Z score is -0.26.

**Q.** Which results are given for COCCN1CC[C@H](CNC2CCN(c3ncc4ccc(F)cc4n3)CC2)C1?
**A.** % Inhibition: 58%; Z score: -10.01

**Q.** CCc1cc(Nc2ccc(N3CCOCC3)nc2)nc(-c2ccncc2)n1 was tested. Which “% Inhibition” value did it give?
**A.** The value was 56%.

**Q.** What about the Z score of the same compound?
**A.** The Z score was -9.65.

**Q.** With CCc1cc(NC2CCN(CC(F)F)CC2)nc(-c2ccncc2)n1 as the compound, how does the “% Inhibition” value read?
**A.** Its value is 4%.

**Q.** And the Z score?
**A.** The Z score was -0.75.

**Q.** NCCc1cccc(CN2CCC[C@H](CN3CCCCC3)C2)c1 was tested. Which “% Inhibition” value did it give?
**A.** The value was 3%.

**Q.** And the Z score?
**A.** Its Z score is -0.52.

**Q.** Which results are given for CN1CCC(N2CCN(Cc3c(Cl)ccc(O)c3Cl)CC2)CC1?
**A.** % Inhibition: -11%; Z score: 1.6

**Q.** What does the source list for O=C(NCc1ccc(N2CCNCC2)c(F)c1)c1ccc(-c2noc(C(F)(F)F)n2)cc1?
**A.** % Inhibition: 67%; Z score: -11.53

**Q.** With OC1CCN(Cc2cccc(NCc3cccc(OCCn4ccnc4)c3)c2)CC1 as the compound, how does the “% Inhibition” value read?
**A.** Its value is -3%.

**Q.** What about the Z score of the same compound?
**A.** The Z score was 0.55.

**Q.** With O[C@H]1CCN(Cc2cccc(NCc3cn4ccnc4s3)c2)C1 as the compound, how does the “% Inhibition” value read?
**A.** Its value is 52%.

**Q.** And the Z score?
**A.** Its Z score is -7.83.

**Q.** What does the source list for CCNc1cc(C)nc(NCCNC(=O)Nc2cc(F)cc(F)c2)n1?
**A.** % Inhibition: 79%; Z score: -17.07

**Q.** For CCNc1nc(C)cc(Nc2ccc(NC(=O)Nc3ccc(F)cc3F)cc2)n1, which “% Inhibition” value is on record?
**A.** The value was 96%.

**Q.** What about the Z score of the same compound?
**A.** The Z score was -20.77.

**Q.** CCNc1cc(C)nc(NCCNC(=O)c2cc(-n3cccn3)nc(C)n2)n1 was tested. Which “% Inhibition” value did it give?
**A.** The value was -1%.

**Q.** What about the Z score of the same compound?
**A.** The Z score was 0.15.

**Q.** How did the “% Inhibition” value turn out when NS(=O)(=O)Cc1cccc(NC(=O)c2cc(F)cc3c(=O)c4cccc(F)c4[nH]c23)c1 was run?
**A.** Its value is -8%.

**Q.** And the Z score?
**A.** Its Z score is 1.68.

**Q.** Which results are given for CN(C)Cc1ccccc1NC(=O)c1cccc2c(=O)c3ccccc3[nH]c12?
**A.** % Inhibition: -2%; Z score: 0.38

**Q.** With COc1cc2nc(NCC3(N4CCN(C)CC4)CCCC3)cc(C)c2cc1OC as the compound, how does the “% Inhibition” value read?
**A.** The value was 55%.

**Q.** And the Z score?
**A.** Its Z score is -8.35.

**Q.** COc1cc2nc(N3CCC(CN4CCN(C)CC4)CC3)cc(C)c2cc1OC was tested. Which “% Inhibition” value did it give?
**A.** The value was -2%.

**Q.** And the Z score?
**A.** The Z score was 0.44.
